# Experimental data from PubChem BioAssay (NCATS).
# Values joined by “and” are separate entries in the source; they are usually repeats but may differ in a detail not shown here. Identical values can stand only once. Inconclusive results are not listed. Active and inactive are the calls of the source. Unless noted, calls come from the whole dose curve; as a rule, active = well fitted curve in the direction sought with a large enough effect; inconclusive = small, poorly fitted or top-dose-only effect, or another doubt; inactive = no such curve, though single readings can be large; an effect the other way counts as inactive or inconclusive.
# Key:
# [1] = target: Catechol O-methyltransferase (Homo sapiens) (UniProt P21964); experiment: Confirmatory Screen for Target Class Profiling of Small Molecule Inhibitors of Methyltransferases (AID 1745852; calls by dose curve; note: potency is the fitted concentration of half-maximal effect; for activity change, negative = inhibition: % is set by controls: 0 for no effect and ±100 for the full control effect); settings: MTase-Glo luminescence, SAH detection, recombinant enzyme; measured here: COMT max response; stronger effect = lower value
# [2] = target: Guanidinoacetate N-methyltransferase (Homo sapiens) (UniProt Q14353); experiment: as above; settings: MTase-Glo luminescence, SAH detection, recombinant enzyme; activity change, negative = inhibition: at 57.3 µM (top of the series)
# [3] = target: Nicotinamide N-methyltransferase (Homo sapiens) (UniProt P40261); experiment: as above; settings: MTase-Glo luminescence, SAH detection, recombinant enzyme; measured here: NNMT max response; stronger effect = lower value
# [4] = target: Phenylethanolamine N-methyltransferase (Homo sapiens) (UniProt P11086); experiment: as above; settings: MTase-Glo luminescence, SAH detection, recombinant enzyme; measured here: PNMT max response; stronger effect = lower value
# [5] = target: Metallo-beta-lactamase type 2 (Klebsiella pneumoniae) (UniProt C7C422); experiment: qHTS to identify inhibitors of the New Delhi Metallo-beta-lactamase (NDM): assay validation screen against the NCATS LOPAC Collection (AID 1794843); settings: NDM-1 enzyme, nitrocefin hydrolysis, absorbance 485 nm; series mostly up to 38.4 µM; note: potency is the fitted concentration of half-maximal effect;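 for activity change, negative = inhibition: nitrocefin turnover by NDM-1 measured as 485 nm absorbance at plateau; % is set by controls: 0 for no effect and ±100 for the full control effect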
# Procedure, shortened: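 NDM-1 at 2 nM final in 50 mM HEPES pH 7.0 with 1 uM ZnSO4 and 0.01% Tween20 was preincubated with library compounds in DMSO. Nitrocefin (50 uM stock) was then added, and absorbance at 485 nm was read at the kinetic plateau.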
# [6] = NCATS anti-infectives library activity on HEK293 viability as a counter-qHTS vs the C. elegans viability qHTS (AID 1745854); settings: HEK293 viability counter-screen; series mostly up to 83.3 µM; note: % is set by controls: 0 for no effect and ±100 for the full control effect
# Procedure, shortened: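 HEK293 cells, 1500 per well, exposed 24 hr at 37C in 5% CO2 to compounds in a 1:5 titration, up to 41.7 uM final. Viability read as CellTiter-Glo luminescence after 10 min at room temperature.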
# [7] = NCATS anti-infectives library activity on the primary C. elegans qHTS viability assay (AID 1745855; calls by dose curve); settings: C. elegans worm area imaging, day 7; at 41.8 µM (top of the series) unless noted
# Procedure, shortened: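 Viability is taken from GFP fluorescence of PE254-GFP-FLuc C. elegans imaged by laser cytometry over 7 days. Ten L1 worms per well grow at 21 °C on TOP10 E. coli capsules with titrated compound; levamisole marks toxicity.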
# [8] = target: Rap guanine nucleotide exchange factor 3 (Homo sapiens) (UniProt O95398); experiment: Confirmatory qHTS for antagonist of cAMP-regulated guanine nucleotide exchange factor 3 (EPAC1) (AID 1645880); settings: EPAC1 Rap1B-BODIPY-GDP exchange, fluorescence; series mostly up to 115 µM; note: nearly all actives have a fitted effect of over 55% in size; note: potency is the fitted concentration of half-maximal effect
# Procedure, shortened: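 Nucleotide exchange uses 100 nM EPAC1, 250 nM RAP1B-BODIPY-GDP and 50 uM GDP, with compounds in a concentration-titration series. After 5 min at room temperature, fluorescence (480 nm ex/540 nm em) is read every 5 min for 30 min. Data are normalized to control ATA and DMSO.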
# [9] = target: Rap guanine nucleotide exchange factor 3 (Homo sapiens) (UniProt O95398); experiment: Confirmatory qHTS for agonist of cAMP-regulated guanine nucleotide exchange factor 3 (EPAC1) (AID 1645881); settings: EPAC1 Rap1B BODIPY-GDP exchange fluorescence; series mostly up to 154 µM; note: nearly all actives have a fitted effect of over 75% in size; note: potency is the fitted concentration of half-maximal effect
# [10] = target: Rap guanine nucleotide exchange factor 4 (Homo sapiens) (UniProt Q8WZA2); experiment: Confirmatory qHTS for antagonist of cAMP-regulated guanine nucleotide exchange factor 4 (EPAC2) (AID 1645885); settings: EPAC2 Rap1B-BODIPY-GDP exchange fluorescence, biochemical; series mostly up to 114 µM; note: nearly all actives have a fitted effect of over 25% in size; note: potency is the fitted concentration of half-maximal effect; for activity change, negative = inhibition: % is set by controls: 0 for no effect and ±100 for the full control effect
# [11] = Primary qHTS for inhibitors of nuclear receptor binding SET domain protein 2 (NSD2) in an RCH-ACV wild type WT cells (2C) (AID 1645877); settings: RCH-ACV NSD2 WT (2C) viability, CellTiter-Glo, 72 h; series mostly up to 44.9 µM; note: nearly all actives have a fitted effect of over 70% in size; note: potency is the fitted concentration of half-maximal effect
# [12] = target: Rap guanine nucleotide exchange factor 4 (Homo sapiens) (UniProt Q8WZA2); experiment: Confirmatory qHTS for agonist of cAMP-regulated guanine nucleotide exchange factor 4 (EPAC2) (AID 1645884); settings: EPAC2 GEF activity, Rap1B-BODIPY-GDP fluorescence; series mostly up to 154 µM;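 note: nucleotide exchange releases bodipy-GDP from Rap1 and this lowers its fluorescence; nearly all actives have a fitted effect of over 65% in size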; note: potency is the fitted concentration of half-maximal effect
# [13] = target: Rap guanine nucleotide exchange factor 3 (Homo sapiens) (UniProt O95398); experiment: Counterscreen qHTS for antagonist of cAMP-regulated guanine nucleotide exchange factor 3 (EPAC1) (AID 1645888); settings: Rap1B-BODIPY-GDP nucleotide exchange, fluorescence; series mostly up to 154 µM;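 note: fluorescence loss as bound BODIPY-GDP is released from Rap1B; % of control where 0% means no effect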
# Procedure, shortened: (§1)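 Measured: fluorescence of BODIPY-GDP bound to Rap1B, which falls as exchange proceeds. Conditions include 50 uM competing GDP, 5 and 30 min reads, and a later cAMP challenge for antagonist detection.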
# [14] = target: Rap guanine nucleotide exchange factor 3 (Homo sapiens) (UniProt O95398); experiment: Counterscreen qHTS for agonist of cAMP-regulated guanine nucleotide exchange factor 3 (EPAC1) (AID 1645889); settings: EPAC1 Rap1B-BODIPY-GDP exchange, fluorescence; series mostly up to 154 µM; note: % of control where 0% means no effect; nearly all actives have a fitted effect of over 40% in size
# Procedure, shortened: as §1
# [15] = Primary qHTS for inhibitors of nuclear receptor binding SET domain protein 2 (NSD2) in an isogenic RCH-ACV NSD2 p.E1099K mutant (9B) (AID 1645876); settings: RCH-ACV (leukaemia line) NSD2 E1099K (9B) viability, CellTiter-Glo, 72 h; series mostly up to 44.9 µM; note: potency is the fitted concentration of half-maximal effect; nearly all actives have a fitted effect of over 70% in size
# Sequence of Nicotinamide N-methyltransferase (Homo sapiens) (P40261 whole entry, looked up): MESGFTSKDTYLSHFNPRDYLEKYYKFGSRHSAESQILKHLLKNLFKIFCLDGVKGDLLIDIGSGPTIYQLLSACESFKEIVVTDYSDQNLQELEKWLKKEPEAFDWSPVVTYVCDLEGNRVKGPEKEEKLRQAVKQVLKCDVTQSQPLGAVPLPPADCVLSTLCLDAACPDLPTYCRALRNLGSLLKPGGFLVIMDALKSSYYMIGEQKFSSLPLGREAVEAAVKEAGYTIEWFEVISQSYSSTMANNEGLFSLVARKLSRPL
# Sequence of Metallo-beta-lactamase type 2 (Klebsiella pneumoniae) (C7C422 whole entry, looked up): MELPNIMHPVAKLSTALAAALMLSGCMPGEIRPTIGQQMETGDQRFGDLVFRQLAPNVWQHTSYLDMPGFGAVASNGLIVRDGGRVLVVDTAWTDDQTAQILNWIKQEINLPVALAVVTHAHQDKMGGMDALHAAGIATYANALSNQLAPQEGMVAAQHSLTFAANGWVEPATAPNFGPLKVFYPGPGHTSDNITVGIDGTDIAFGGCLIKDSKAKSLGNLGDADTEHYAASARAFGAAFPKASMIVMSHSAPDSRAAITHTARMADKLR
# Sequence of Phenylethanolamine N-methyltransferase (Homo sapiens) (P11086 whole entry, looked up): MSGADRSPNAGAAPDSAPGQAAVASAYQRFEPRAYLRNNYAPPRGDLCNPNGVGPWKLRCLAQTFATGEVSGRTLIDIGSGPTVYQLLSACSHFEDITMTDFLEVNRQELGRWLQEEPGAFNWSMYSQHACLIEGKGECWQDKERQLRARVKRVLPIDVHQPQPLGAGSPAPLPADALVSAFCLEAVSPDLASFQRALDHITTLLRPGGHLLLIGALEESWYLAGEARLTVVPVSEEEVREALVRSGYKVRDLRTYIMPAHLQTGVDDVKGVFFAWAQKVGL
# Sequence of Rap guanine nucleotide exchange factor 3 (Homo sapiens) (O95398 whole entry, looked up): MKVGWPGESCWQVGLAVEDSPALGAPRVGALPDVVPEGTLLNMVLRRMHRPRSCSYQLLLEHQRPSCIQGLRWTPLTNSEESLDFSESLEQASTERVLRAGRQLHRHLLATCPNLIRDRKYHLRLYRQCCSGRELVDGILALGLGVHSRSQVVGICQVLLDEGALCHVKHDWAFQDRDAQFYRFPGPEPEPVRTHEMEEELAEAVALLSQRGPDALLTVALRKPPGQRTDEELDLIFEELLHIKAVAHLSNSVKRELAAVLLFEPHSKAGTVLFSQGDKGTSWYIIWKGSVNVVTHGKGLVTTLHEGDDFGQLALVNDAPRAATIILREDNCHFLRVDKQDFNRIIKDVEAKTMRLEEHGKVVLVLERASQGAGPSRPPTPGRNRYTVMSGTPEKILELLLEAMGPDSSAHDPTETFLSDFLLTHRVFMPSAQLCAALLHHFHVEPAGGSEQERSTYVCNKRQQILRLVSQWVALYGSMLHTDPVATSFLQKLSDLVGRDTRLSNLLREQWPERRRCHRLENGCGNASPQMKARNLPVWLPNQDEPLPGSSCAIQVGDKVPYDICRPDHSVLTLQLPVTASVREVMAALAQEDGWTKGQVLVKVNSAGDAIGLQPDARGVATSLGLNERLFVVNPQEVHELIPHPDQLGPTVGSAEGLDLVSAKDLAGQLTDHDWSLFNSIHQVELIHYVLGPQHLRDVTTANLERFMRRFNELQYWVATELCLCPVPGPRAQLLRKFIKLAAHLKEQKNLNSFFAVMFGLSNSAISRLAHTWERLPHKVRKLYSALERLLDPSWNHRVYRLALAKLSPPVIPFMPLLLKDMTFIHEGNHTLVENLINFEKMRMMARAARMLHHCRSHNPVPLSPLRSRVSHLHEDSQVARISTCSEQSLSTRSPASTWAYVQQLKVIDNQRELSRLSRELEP
# Sequence of Catechol O-methyltransferase (Homo sapiens) (P21964 whole entry, looked up): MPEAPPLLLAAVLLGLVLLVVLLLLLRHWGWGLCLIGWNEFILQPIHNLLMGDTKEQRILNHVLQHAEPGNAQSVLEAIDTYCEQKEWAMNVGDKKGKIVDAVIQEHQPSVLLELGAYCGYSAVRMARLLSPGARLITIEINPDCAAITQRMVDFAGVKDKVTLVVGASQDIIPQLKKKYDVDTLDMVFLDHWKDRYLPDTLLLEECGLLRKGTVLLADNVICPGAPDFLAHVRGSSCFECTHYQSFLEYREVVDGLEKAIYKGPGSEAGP
# Sequence of Rap guanine nucleotide exchange factor 4 (Homo sapiens) (Q8WZA2 whole entry, looked up, the tested form may be a part): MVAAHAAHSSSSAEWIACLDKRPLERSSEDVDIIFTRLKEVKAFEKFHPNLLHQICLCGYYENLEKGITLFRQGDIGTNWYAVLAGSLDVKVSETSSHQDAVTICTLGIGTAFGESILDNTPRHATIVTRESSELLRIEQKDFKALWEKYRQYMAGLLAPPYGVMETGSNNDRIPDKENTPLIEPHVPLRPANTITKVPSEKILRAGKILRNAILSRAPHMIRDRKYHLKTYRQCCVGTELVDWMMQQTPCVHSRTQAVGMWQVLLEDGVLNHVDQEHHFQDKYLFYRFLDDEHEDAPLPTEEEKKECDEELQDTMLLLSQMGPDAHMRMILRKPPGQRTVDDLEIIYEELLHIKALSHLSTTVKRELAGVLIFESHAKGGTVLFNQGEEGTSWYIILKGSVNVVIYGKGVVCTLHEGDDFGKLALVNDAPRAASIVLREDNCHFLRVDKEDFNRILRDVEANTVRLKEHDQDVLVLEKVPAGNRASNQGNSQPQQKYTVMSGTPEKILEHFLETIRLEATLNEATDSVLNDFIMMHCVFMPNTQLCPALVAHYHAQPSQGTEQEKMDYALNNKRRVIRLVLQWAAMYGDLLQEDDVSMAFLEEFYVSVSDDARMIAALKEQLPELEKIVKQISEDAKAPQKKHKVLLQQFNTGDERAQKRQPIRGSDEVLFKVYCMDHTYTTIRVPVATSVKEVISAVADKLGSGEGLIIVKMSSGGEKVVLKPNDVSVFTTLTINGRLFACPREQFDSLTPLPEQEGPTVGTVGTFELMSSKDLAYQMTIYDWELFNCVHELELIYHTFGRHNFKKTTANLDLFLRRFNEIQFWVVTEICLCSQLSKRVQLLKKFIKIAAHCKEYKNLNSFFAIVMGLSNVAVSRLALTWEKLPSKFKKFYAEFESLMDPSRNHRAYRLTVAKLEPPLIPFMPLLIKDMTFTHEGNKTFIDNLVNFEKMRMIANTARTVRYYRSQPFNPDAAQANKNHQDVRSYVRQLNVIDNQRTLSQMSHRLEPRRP
structure (smiles),measurement,setting,value
O=C(O)C1=CC(=C(c2ccc(O)c(C(=O)O)c2)c2ccc(O)c(C(=O)O)c2)C=CC1=O,activity,[1],-24.2%
same,Potency,[2],24300 nM (active)
same,activity,[3],-4.1%
same,activity,[4],2.52%
same,Potency,[5],1260 nM (active)
Oc1cc(O)c2c(c1)O[C@H](c1ccc(O)c(O)c1)[C@@H](O)C2,activity,[1],171%
same,"activity change, negative = inhibition",[2],4.5%
same,activity,[3],-7.72%
same,activity,[4],7.68%
same,outcome,[6],inactive
same,outcome,[7],inactive
same,Potency,[5],inactive
c1ccc(C(NCc2cccnc2)(c2ccccc2)c2ccccc2)cc1,Potency,[8],inactive
same,Potency,[9],inactive
same,Potency,[10],1.11 µM (active)
same,Potency,[5],inactive
CN(C)S(=O)(=O)c1ccc2c(c1)/C(=C/c1cc3c([nH]1)CCCC3)C(=O)N2,Potency,[11],2590 nM (active)
same,Potency,[5],inactive
CN1Cc2sccc2C(c2ccc(O)c(O)c2)C1 (centres undefined),activity,[1],138%
same,"activity change, negative = inhibition",[2],1.26%
same,activity,[3],-9.55%
same,activity,[4],2.33%
same,Potency,[5],inactive
O=c1[nH]ccc2c(O)cccc12,activity,[1],1.23%
same,"activity change, negative = inhibition",[2],2.16%
same,activity,[3],-0.246%
same,activity,[4],1.15%
NCC(O)C1CCCCCCC1 (centres undefined),activity,[1],-3.91%
same,"activity change, negative = inhibition",[2],2.24%
same,activity,[3],-12%
same,activity,[4],-45.1%
same,Potency,[5],inactive
COC(=O)C1=C(C)NC(C)=C([N+](=O)[O-])C1c1ccccc1C(F)(F)F (centres undefined),Potency,[9],inactive
same,Potency,[12],inactive
same,Potency,[10],inactive
same,outcome,[13],inactive
same,outcome,[14],inactive
same,Potency,[5],inactive
CC1CCN=C(N)S1 (centres undefined),activity,[1],4.68%
same,"activity change, negative = inhibition",[2],0.929%
same,activity,[3],-17.8%
same,activity,[4],-0.769%
same,Potency,[5],inactive
Nc1ncnc2c1c(-c1ccc(Oc3ccccc3)cc1)cn2C1CCCC1,Potency,[15],1640 nM (active)
same,Potency,[11],2590 nM (active)
same,Potency,[5],inactive
C[C@@]1(C2CCCC2)Cc2cc(OCC(=O)O)c(Cl)c(Cl)c2C1=O,Potency,[8],inactive
same,Potency,[9],inactive
same,Potency,[12],inactive
same,Potency,[10],17.5 µM (active)
same,activity,[1],5.42%
same,"activity change, negative = inhibition",[2],7.12%
same,activity,[3],-45.2%
same,activity,[4],5.32%
same,Potency,[5],inactive
CCCc1c(OCCCOc2ccc(OCC(=O)O)cc2)ccc(C(C)=O)c1O,Potency,[11],inactive
same,Potency,[9],inactive
same,Potency,[12],inactive
same,Potency,[10],15.6 µM (active)
same,outcome,[13],inactive
same,outcome,[14],inactive
same,activity,[1],14.3%
same,"activity change, negative = inhibition",[2],1.18%
same,activity,[3],-16.7%
same,activity,[4],0.821%
same,Potency,[5],inactive
Cn1c(=O)c2[nH]c(-c3ccc(S(=O)(=O)O)cc3)nc2n(C)c1=O,activity,[1],-8.67%
same,"activity change, negative = inhibition",[2],1.75%
same,activity,[3],-17.8%
same,activity,[4],-5.47%
Nc1ncnc2c1nc(Br)n2C1OC2COP(=O)(O)O[C@@H]2C1O (some centres undefined),Potency,[8],3140 nM (active)
same,Potency,[9],4.46 µM (active) and 3.97 µM (active)
same,Potency,[12],3.54 µM (active) and 3.16 µM (active)
same,Potency,[10],5.55 µM (active) and 3.93 µM (active)
